Measured values: PubChem BioAssay (Tox21)
Records with an inconclusive call do not appear. Unmarked numbers belong to inactive results. Active and inactive are the calls of the source. Calls come from the whole dose curve; as a rule, active = well fitted cell-killing curve with a large enough effect in the repeat runs; inconclusive = weak or mixed curves, or effect the other way; inactive = flat fitted curve, though single readings scatter.

Assay: qHTS assay to identify small molecule antagonists of the androgen receptor (AR) signaling pathway using the MDA cell line - cell viability counter screen (AID 743041; note: nearly all actives have a fitted effect of over 45% in size)
Settings: MDA-kb2 viability, CellTiter-Fluor, 16 h, cells co-treated with R1881 androgen agonist; series mostly up to 70.3 µM; viability change, negative = cytotoxic: at the top concentration
Excerpt: National Center for Advancing Translational Sciences [NCATS]
NIH Chemical Genomics Center [NCGC]
U.S. Environmental Protection Agency [EPA]
National Institutes of Environmental Health Sciences [NIEHS]
National Toxicology Program [NTP]
U.S. Food and Drug Administration [FDA]
Androgen receptor (AR), a nuclear hormone receptor, plays a critical role in AR-dependent prostate cancer and other androgen related diseases. Endocrine disrupting chemicals (EDCs) and their interactions with steroid hormone receptors like AR may cause disruption of normal endocrine function as well as interfere with metabolic homeostasis, reproduction, developmental and behavioral functions. To identify the compounds that inhibit AR signaling, MDA-kb2 AR-luc cell line (from ATCC, deposited by Wilson et al.) was used to screen the Tox21 10K compound library. MDA-kb2 AR-luc cell line is human breast carcinoma cell line that was stably transfected with a luciferase reporter gene under control of the MMTV promoter containing response elements for both androgen receptor (AR) and glucocorticoid receptor (GR). The cytotoxicity of the Tox21 compound library against the MDA-kb2 AR-luc cell line was tested in parallel by measuring the cell viability using CellTiter-Fluor assay (Promega, Madison, WI) in the same wells.
Tox21 Assay Protocol Summary:
MDA-kb2 AR-luc cells were dispensed at 3,000 cells/4 uL/well of culture medium into white wall/solid-bottom 1536-well plates using a Multidrop Combi (ThermoFisher Scientific, Waltham, MA) dispenser. After the assay plates were incubated at a 37C and 0% CO2 for 5 hr, 23 nL of compounds dissolved in DMSO, positive controls or DMSO only was transferred to the assay plate by a Pintool station (Kalypsys, San Diego, CA), followed by addition of 1 uL of agonist (R1881) in culture medium using a Bioraptr Flying Reagent Dispenser (FRD) workstation (Beckman Coulter, Indianapolis, IN, USA). The plates were incubated at a 37C and 0% CO2 for 16 h. After 15.5 h incubation, 1uL of CellTiter-Fluor reagent (Promega) was added using a Bioraptr FRD to each plate for measuring cytotoxicity. The fluorescence intensity was quantified on a ViewLux plate reader (PerkinElmer, Shelton, CT) following 30 min incubation at 37C and 0% CO2.
% is set by controls: 0 for no effect and ±100 for the full control effect.

| Structure (SMILES) | Potency | viability change, negative = cytotoxic |
| --- | --- | --- |
| C[C@]12CCC(=O)C=C1CC[C@H]1[C@@H]3CC[C@](O)(C(=O)CO)[C@@]3(C)C[C@H](O)[C@@]12F | inactive | – |
| CCO[Si](CC)(OCC)OCC | – | -0.303% |
| OCC(O)CN1CCN(c2ccccc2)CC1 (stereo not given) | – | 6.1% |
| O=Cc1cc2ccccc2o1 | – | 3.63% |
| CSc1cnccn1 | – | 2.7% |
| O=Cc1ccccc1Cl | – | 6.03% |
| CO[Si](CCCn1c(=O)n(CCC[Si](OC)(OC)OC)c(=O)n(CCC[Si](OC)(OC)OC)c1=O)(OC)OC | – | -1.02% |
| CCCCCCCCCOC(=O)CCCCC(=O)OCCCCCCC | – | -0.518% |
| O=C(O)CONC(=O)c1ccccc1 | – | -2.67% |
| COC(=O)/C=C\C(=O)O | – | 10.1% |
| CC(=O)CCC1=C(C)CCCC1(C)C | – | 8.98% |
| O=C[O][Al]([O]C=O)[O]C=O | – | 1.83% |
| CCC(C)OC(C)CC (stereo not given) | – | 25.6% [at 95 µM] |
| CC1OCCC1=O (stereo not given) | – | -0.474% |
| CC(C)c1ccc(C=O)cc1 | – | 0.412% |
| C[Si]1(C)O[Si](C)(C)O[Si](C)(C)O[Si](C)(C)O[Si](C)(C)O1 | – | 5.97% |
| O=C(O)CCCCCC(=O)O | – | 4.72% [at 95 µM] |
| CN1C[C@@H]2C[C@H]1CN2c1cc2c(cc1F)c(=O)c(C(=O)O)cn2C1CC1 | – | -0.142% |
| COC(=O)c1ccccc1C(=O)O | – | 3.68% |
| CC1(C)Cc2cccc(N)c2O1 | – | -2.1% |

| Structure (SMILES) | Potency | viability change, negative = cytotoxic |
| --- | --- | --- |
| O=[N+]([O-])c1c(Cl)cc(Cl)cc1Cl | – | -1.3% |
| CN1CCOC(c2ccccc2)c2ccccc2C1 (stereo not given) | – | 24.5% [at 32.5 µM] |
| Cc1c(N)cccc1Cl | – | 14.2% |
| Cc1ccccc1C(N)=O | – | 1.72% |
| CO/N=C(/C(=O)N[C@@H]1C(=O)N2C(C(=O)[O-])=C(C[n+]3ccn4ncccc43)CS[C@H]12)c1nsc(N)n1 | inactive | – |
| CCO | – | 8.04% [at 95 µM] |
| CC1(C)CC(OC(=O)CCCCCCCCC(=O)OC2CC(C)(C)NC(C)(C)C2)CC(C)(C)N1 | – | -3.34% [at 32.5 µM] |
| CCCC(=O)OC/C=C(\C)CCC=C(C)C | – | 11.2% |
| C=C(C)C1CC=C(C)C(=O)C1 (stereo not given) | – | 27.7% |
| CCCCCC(C)O (stereo not given) | – | -1.79% |
| CCOc1cccc(N)c1 | – | 15.1% |
| CC/C(C)=N\O[Si](C)(O/N=C(\C)CC)O/N=C(\C)CC | – | -2.42% [at 95 µM] |
| Cc1ccc(C(=O)O)cc1[N+](=O)[O-] | – | 8.95% |
| [O]=[Mo](=[O])=[O] | – | 17.9% [at 32.5 µM] |
| CCOCCOCC | – | -9.61% [at 95 µM] |
| CC(=O)C1C(=O)C=C(C)OC1=O (stereo not given) | – | -0.676% |
| CC(C)=CCC[C@@](C)(O)[C@H]1CC=C(C)CC1 | – | -1.79% |
| NCc1ccc(S(N)(=O)=O)cc1 | – | 1.1% [at 32.5 µM] |
| CC(=O)CCc1ccc(OC(C)=O)cc1 | – | 2.86% |
| ONc1ccccc1 | – | 14.9% [at 95 µM] |
